Data published in PubChem BioAssay (NCI).
This is part of a sample that, as a whole, favours compounds with a hit. Of some 83,000 tested, about 20% had one in any assay.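 Cells were grown in 96-well plates and exposed to the test compound at a single concentration for 48 hours; results are reported as percent growth, with values below 10 considered active.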 A number with no mark means an inactive call. Activity calls are given as the source filed them.

Tests used:
Experiment in all cases: NCI-60 one-dose screen, 48 h (100 = growth as untreated, 0 = no growth, -100 = all killed)
Conditions in all cases: 10 µM unless noted
HCT-15 colon = tested on: HCT-15 colon
HT29 colon = tested on: HT29 colon
SNB-75 CNS = tested on: SNB-75 CNS
SNB-19 CNS = tested on: SNB-19 CNS
U251 CNS = tested on: U251 CNS
PC-3 prostate = tested on: PC-3 prostate
SK-MEL-5 melanoma = tested on: SK-MEL-5 melanoma
UACC-62 melanoma = tested on: UACC-62 melanoma
LOX IMVI melanoma = tested on: LOX IMVI melanoma
SK-MEL-28 melanoma = tested on: SK-MEL-28 melanoma
SK-MEL-2 melanoma = tested on: SK-MEL-2 melanoma
EKVX NSCLC = tested on: EKVX NSCLC
SN12C renal = tested on: SN12C renal
UO-31 renal = tested on: UO-31 renal
TK-10 renal = tested on: TK-10 renal
ACHN renal = tested on: ACHN renal
CAKI-1 renal = tested on: CAKI-1 renal
A498 renal = tested on: A498 renal
CCRF-CEM leukemia = tested on: CCRF-CEM leukemia
MOLT-4 leukemia = tested on: MOLT-4 leukemia

| SMILES | growth (HCT-15 colon) | growth (HT29 colon) | growth (SNB-75 CNS) | growth (SNB-19 CNS) | growth (U251 CNS) | growth (PC-3 prostate) | growth (SK-MEL-5 melanoma) | growth (UACC-62 melanoma) | growth (LOX IMVI melanoma) | growth (SK-MEL-28 melanoma) | growth (SK-MEL-2 melanoma) | growth (EKVX NSCLC) [%] | growth (SN12C renal) | growth (UO-31 renal) | growth (TK-10 renal) | growth (ACHN renal) | growth (CAKI-1 renal) | growth (A498 renal) | growth (CCRF-CEM leukemia) | growth (MOLT-4 leukemia) |
| --- | --- | --- | --- | --- | --- | --- | --- | --- | --- | --- | --- | --- | --- | --- | --- | --- | --- | --- | --- | --- |
| COc1cc(OC)c(/C=C/S(=O)(=O)Cc2ccc(OC)c(NCC(=O)NO)c2)c(OC)c1 | 12.9% | 5.84% (active) | 27.6% | 18.5% | 13.4% | 22.7% | -30.6% (active) | 12.4% | 8.14% (active) | 56.8% | 51.1% | 34.4 | 19.2% | 35.4% | 65% | 27.9% | 25.7% | -11.7% (active) | 14.8% | – |
| C=C(C=O)[C@@H]1CC[C@]2(COC(C)=O)CC[C@]3(C)C(CC[C@@H]4[C@@]5(C)CC[C@H](OC(C)=O)C(C)(C)[C@@H]5CC[C@]43C)[C@@H]12 (some centres undefined) | -42.7% (active) | 4.87% (active) | 32.1% | 5.36% (active) | -50.7% (active) | 6.79% (active) | -96.9% (active) | -15.7% (active) | -83.6% (active) | -42.8% (active) | -28% (active) | 12.9 | 1.13% (active) | -94% (active) | 35.5% | -54.3% (active) | -14.9% (active) | -41% (active) | 10.9% | – |
| COc1cc2nc(Cl)nc(Nc3cccc(C4=Nc5c(N)nc(N)nc5NC(c5ccc(Br)cc5)C4)c3)c2cc1OC (centres undefined) | 7.34% (active) | 19.8% | 84.3% | 28.7% | -46.5% (active) | 64.7% | 75.5% | 107% | 27.6% | 99.1% | 94.2% | 97.1 | 99% | 92.9% | 114% | 101% | 90.3% | 90.6% | 10.9% | – |
| CNC(=O)c1cc(N2CCc3cc(NC(=O)Nc4ccc(Cl)c(C(F)(F)F)c4)ccc32)ccn1 | 28% | 61.2% | 93.3% | 61.4% | 52.4% | 29% | 46.6% | 51.8% | 64.7% | 66.9% | 88.5% | 55.1 | 65.2% | 68.4% | 86.6% | 38.1% | 53.9% | 80.3% | 48.4% | 35.6% |
| CCN1CCN(C(=O)[C@]23CCC(C)(C)C[C@H]2C2=CC[C@@H]4[C@@]5(C)Cc6c([nH]c7ccccc67)C(C)(C)[C@@H]5CC[C@@]4(C)[C@]2(C)CC3)CC1 | 79.6% | 88.3% | 87.3% | 91.9% | 83.1% | 75.3% | 97.3% | 94.8% | 76% | 95.5% | 104% | 90 | 81.7% | 75.8% | 119% | 85% | 65% | 97.5% | 80% | – |
| CCCCCc1ccc(S(=O)(=O)Nc2cccc(-c3csc(NC(=O)CCCCCN4CCN(C)CC4)n3)c2)cc1 | -7.05% (active) | 7.36% (active) | 85.9% | 72.3% | 26.2% | 50.3% | -66.8% (active) | 63.2% | -83.8% (active) | -18.9% (active) | 98.3% | 71 | 79.8% | 75.9% | 107% | 86.4% | 79.5% | 78.7% | 5.75% (active) | – |
| N#Cc1c(-c2cccs2)cc(-c2cnccn2)nc1SCC(=O)Nc1ccc(Br)cc1 | 82.9% | 90.9% | 50.6% | 69.4% | 83% | 86.9% | 91.1% | 78.9% | 53.3% | 89.7% | 106% | 57.6 | 87.7% | 58.4% | 83% | 64.5% | 64.4% | 6.18% (active) | 83.4% | 89.5% |
| CC(C)(C)c1ccc(CC(=O)Nc2sc3c(c2C(N)=O)CCC(=O)C3)cc1 | -19.5% (active) | 3.3% (active) | 23% | 22.8% | 14.9% | 13.1% | -76% (active) | -32.8% (active) | -3.55% (active) | 5.18% (active) | -5.02% (active) | 10.8 | 6.98% (active) | -87.5% (active) | 16.6% | -90.8% (active) | -56.2% (active) | 47.7% | 10.8% | – |
| CN(C)CCCOc1ccc2c(c1)CN(C(=O)c1cc(C(=O)N3Cc4cccc(F)c4C3)ccc1O)C2 | 88.5% | 106% | 95% | 101% | 98.4% | 102% | 98.2% | 96.3% | 91.8% | 104% | 117% | 103 | 99.4% | 95.3% | 122% | 106% | 95.8% | 97.1% | 98.1% | – |
| C#CC(=O)N(c1ccc(OC)cc1OC)C(C(=O)NCC(=O)OCC)c1cccs1 (centres undefined) | 56.6% | -7.89% (active) | -71% (active) | 77.1% | 5.16% (active) | -13.2% (active) | 99.3% | 82.6% | -78.8% (active) | 92.4% | 95% | 36.4 | 44.9% | -79.9% (active) | 105% | -90.2% (active) | -83.9% (active) | 57.2% | -53.8% (active) | -22.2% (active) |
| O=S(=O)(NCCCNc1nccc(-n2cnc3ccccc32)n1)c1ccc(C(F)(F)F)cc1 | 81.8% | 96.3% | 87.2% | 94.2% | 90.8% | 66.7% | 58.8% | 62% | 85.6% | 103% | 97.8% | 75.1 | 85.9% | 60.7% | 95.7% | 87.1% | 60.5% | 72.1% | 70.9% | – |
| NC(=O)c1cccc(-n2ccc3cc(NC(=O)Nc4ccc(N5CCOCC5)c(C(F)(F)F)c4)ccc32)n1 | 10.4% | 4.89% (active) | -24.4% (active) | 2.44% (active) | 0.717% (active) | 5.77% (active) | -79.6% (active) | -16.1% (active) | -10.9% (active) | -0.669% (active) | 1.78% (active) | 11.2 | 14.1% | 4.85% (active) | -7.65% (active) | 11.6% | 6.33% (active) | -57.1% (active) | 1.21% (active) | – |
| COc1cc(-c2nn(C(C)(C)C)cc2-c2ccnc(NCCCNS(=O)(=O)c3ccc(Cl)cc3)n2)ccc1Cl | 51.5% | 49.4% | 41.7% | 87.1% | 77.3% | 30.5% | 77% | 61.7% | 65.4% | 84.2% | 82.5% | 31.3 | 46% | 32.7% | 66.1% | 64.1% | 17.7% | 49.4% | – | – |
| Cc1nn(-c2ccccc2)c2ncnc(N/N=C/c3cccc(O)c3)c12 | 22.8% | 81% | 33.2% | 49% | 40.8% | 42.6% | 30.5% | 32.7% | 29% | 54.2% | 22.6% | 81.6 | 44.4% | 40.7% | 56.4% | 50.6% | 48.7% | 48.2% | 27% | 22% |
| NC(N)=Nc1ccc(Oc2cccc(Nc3ccc(Cl)c(C(F)(F)F)c3)c2)cc1 | 79.5% | 49% | 47.4% | 24.8% | -27.6% (active) | 28.3% | 43.9% | 40.1% | -62.4% (active) | 67.7% | 83.7% | 36.1 | 27.1% | 76.2% | 82.6% | 74% | 39.8% | 36.7% | 17.5% | 17.8% |
